In PubChem BioAssay (NCATS):
Inconclusive results are not listed. Where a call stands in place of a potency, no number is given. Unmarked numbers belong to inactive results. Active and inactive are the calls of the source. Calls follow the shape of the dose curve; as a rule, active = well fitted inhibition curve with a large enough effect; inconclusive = small, poorly fitted or top-dose-only effect; inactive = flat fitted curve, though single readings scatter.

How the values were obtained:
NIH3T3 [1] = assay: Cytotoxic Profiling of Annotated Libraries Using Quantitative High-Throughput Screening (AID 1296008); conditions: Five cell lines viability, CellTiter-Glo ATP luminescence, 48-72 h; max response: active compounds read low
Procedure, shortened: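 Compounds were pin-transferred onto cells and incubated 48 or 72 hr at 37 degree Celsius, 95% humidity. CellTiter-Glo was added, plates sat 10 min at room temperature, then ATP-coupled luminescence was imaged as the viability read-out.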

HACAT = assay: qHTS assay to identify novel small-molecules to repurpose for Merkel cell carcinoma treatment (AID 1296009); conditions: MCC and control cell lines, CellTiter-Glo viability, 72 h; at 44.8 µM (top of the series) unless noted
Procedure, shortened: (§1)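 Viability readout: ATP luminescence (CellTiter-Glo) after 72 hr drug exposure at 37 degree celsius. Dose-response format was 8 points for NPC and 11 points for MIPE; data normalized to in-plate controls.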

MCC-13 = assay: as above; conditions: MCC and control cell lines, CellTiter-Glo viability, 72 h; series mostly up to 46 µM
Procedure, shortened: as §1

MCC-26 = assay: as above; conditions: MCC and control cell lines, CellTiter-Glo viability, 72 h; series mostly up to 46 µM
Procedure, shortened: as §1

MKL-1 = assay: as above; conditions: MCC and control cell lines, CellTiter-Glo viability, 72 h; series mostly up to 46 µM
Procedure, shortened: as §1

MKL-2 = assay: as above; conditions: MCC and control cell lines, CellTiter-Glo viability, 72 h; series mostly up to 46 µM
Procedure, shortened: as §1

HEK293T = assay: as above; conditions: MCC and control cell lines, CellTiter-Glo viability, 72 h; at 44.8 µM (top of the series)
Procedure, shortened: as §1

NIH3T3 [2] = assay: as above; conditions: MCC and control cell lines, CellTiter-Glo viability, 72 h; at 44.8 µM (top of the series) unless noted
Procedure, shortened: as §1

CRL-7250 = normal cell line; assay: as above; conditions: MCC and control cell lines, CellTiter-Glo viability, 72 h; at 44.8 µM (top of the series) unless noted
Procedure, shortened: as §1
Also: nearly all actives have a fitted effect of over 60% in size.
Potency is read from the fitted curve at half-maximal effect.

Row | SMILES | max response (NIH3T3 [1]) | outcome (HACAT) | Potency (MCC-13) | Potency (MCC-26) | Potency (MKL-1) | Potency (MKL-2) | outcome (NIH3T3 [1]) | outcome (HEK293T) | outcome (NIH3T3 [2]) | Potency (NIH3T3 [1]) | outcome (CRL-7250)
1 | CN1C2CCC(C)(C)C1CC(OC(=O)C(O)(c1cccs1)c1cccs1)C2 (stereo unspecified) | -4.3% | inactive | inactive | inactive | inactive | inactive | – | – | – | – | –
2 | CCOC(=O)C(c1c(O)c2ccccc2oc1=O)c1c(O)c2ccccc2oc1=O | – | inactive | inactive | inactive | inactive | inactive | inactive | inactive | inactive | – | –
3 | Cc1ccc([N+](=O)[O-])[c]2c1[O][Hg]2 | – | – | 2110 nM (active) | 1880 nM (active) | 133 nM (active) | 42.2 nM (active) | – | – | – | 4220 nM (active) | –
4 | O=C(CCCCl)c1ccc(F)cc1 | -0.659% | – | inactive | inactive | inactive | inactive | – | inactive | – | – | –
5 | C[C@]12Cc3nonc3C[C@@H]1CC[C@@H]1[C@@H]2CC[C@@]2(C)[C@H]1CC[C@]2(C)O | -6.95% | inactive | inactive | inactive | – | – | – | – | – | – | –
6 | CCCC(C)C1(CC)C(=O)N=C(S)NC1=O (stereo unspecified) | -2.94% | – | inactive | inactive | inactive | inactive | – | inactive | – | – | –
7 | CC(Cc1ccccc1)NCCCCl (stereo unspecified) | 3.33% | inactive | inactive | inactive | inactive | – | – | – | – | – | inactive
8 | O=C1CN2CCOC2(c2ccccc2Cl)c2cc(Cl)ccc2N1 (stereo unspecified) | – | – | inactive | inactive | inactive | inactive | inactive | – | inactive | – | inactive
9 | COc1cc(CC#N)cc(OC)c1OC | -3.69% | inactive | inactive | inactive | inactive | inactive | – | – | – | – | –
10 | CCN(Cc1ccc(Cl)nc1)/C(=C/[N+](=O)[O-])NC | 3.9% | inactive | inactive | inactive | inactive | inactive | – | inactive | – | – | –
